Compound activity: PubChem BioAssay, National Center for Advancing Translational Sciences (NCATS)
In the library only some 8% were active in any assay of this set; here they are far more common.
HCV inh: qHTS Assay for Inhibitors of Hepatitis C Virus (HCV). Huh7.5.1 HCVcc-Cre infection, luciferase reporter, 44 h. Potency, µM (top dose mostly 41.8 µM), without a hit: top-dose activity change, negative = inhibition, hits mostly inhibitors. 340,000 compounds, 3.4% hits. AID 651820, 2012; active = well fitted inhibition curve with a large enough effect; inconclusive = small, poorly fitted or top-dose-only effect, or another doubt; inactive = no such curve, though single readings can be large or run the other way; note: potency is the fitted concentration of half-maximal effect; % is set by controls: 0 for no effect and ±100 for the full control effect
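Luciferase read-out (15 sec integration) after a 15 min room-temperature substrate step quantifies HCVcc-Cre infection. Cells, 1,000 per well, had compound added 4 h post-plating, then virus at ~0.5 moi, and were cultured 44 h.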
Lassa entry inh: qHTS for Inhibitors of binding or entry into cells for Lassa Virus. Lassa virus pseudotype entry inhibition, cell reporter. Potency, µM (highest dose often 37.9 µM), for inactives: top-dose activity change, negative = inhibition, actives largely listed as inhibitors. 300,000 compounds, 1.2% hits; calls by dose curve; tested in HEK293 cells; note: potency is the fitted concentration of half-maximal effect; % is set by controls: 0 for no effect and ±100 for the full control effect; nearly all actives have a fitted effect of over 50% in size
SARS PLpro yeast: qHTS of Yeast-based Assay for SARS-CoV PLP; Potency, µM (top dose mostly 32.9 µM), for inactives: at the highest dose activity, positive = growth rescue, most hits filed as activators; AID 485353, 2010; 330,000 compounds, 0.19% hits; S. cerevisiae expressing SARS-CoV PLpro, growth rescue; calls by dose curve; note: potency is the fitted concentration of half-maximal effect; 0% is about no effect; nearly all actives have a fitted effect of over 55% in size
HCMV antiviral: qHTS Assay for inhibitors of the human cytomegalovirus (HCMV) | 410,000 compounds, 4.5% hits | AID 1259415, 2018 | activity change, negative = inhibition, % at 57.5 µM | HFF cells, HCMV-luciferase reporter, 72 h; hits give low values; in the data active = activity change below about -60%; inconclusive = no clear call, values can overlap the other calls; inactive = above about -39%; note: % is set by controls: 0 for no effect and ±100 for the full control effect
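After 16 h attachment at 37C, HFF cells received test compound and HCMV-luciferase (1 PFU/cell); reporter luminescence read 72 h later, data normalized against buffer-only and known inhibitor Salinomycin.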
FMDV inh: High Throughput Screening for Foot and Mouth Disease Virus Antivirals; FMDV antiviral cell-based qHTS; Potency, µM (series often up to 57.9 µM), for the others: top-dose activity change, negative = inhibition, actives largely listed as inhibitors; 410,000 compounds, 1.2% hits; AID 1159524, 2015; calls by dose curve; tested in HEK293T cells; note: read-out not given here; potency is the fitted concentration of half-maximal effect; % is set by controls: 0 for no effect and ±100 for the full control effect; nearly all actives have a fitted effect of over 45% in size
MARV entry inh: qHTS for inhibitors of binding or entry into cells for Marburg Virus | Marburg virus pseudotyped entry inhibition, cell reporter | Potency, µM (titrated, usually from 37.8 µM), for the others: top-dose activity change, negative = inhibition, actives largely listed as inhibitors | 300,000 compounds, 1.8% hits | AID 540276, 2011; calls by dose curve; tested in HEK293 cells; note: potency is the fitted concentration of half-maximal effect; % is set by controls: 0 for no effect and ±100 for the full control effect
* marks the source's active call; other numbers are inactive results; ? = inconclusive; · = no result given; [ ] = remark or other dose.

SMILES	HCV inh	Lassa entry inh	SARS PLpro yeast	HCMV antiviral	FMDV inh	MARV entry inh
CN(C(=O)c1cccc(NC(=O)Cc2ccc(NC(=O)C3CCCN(C(=O)C4CCCC4)C3)cc2)c1)C1CCCC1 (stereo unspecified)	10µM*	·	·	-7.6	?	·
COc1ccc2c(c1)C[C@@H](C)O[C@]21C(=O)Nc2ccccc21	·	·	·	·	·	70.8%[14.2 µM]
COc1ccccc1NC(=O)N[C@H]1CC[C@@]23CCCN2C(=O)CCC[C@H]3[C@H]1C	·	·	·	0.4	·	·
Cc1cccc(N(CC(=O)NCCSCc2ccc(Cl)cc2)S(C)(=O)=O)c1C	·	12.6µM*	·	-14.5	0.0%	?
C#Cc1ccc([C@H]2C=C(C(=O)OCC=C)O[C@@H](OCCCCO)C2)cc1	11.1%	·	·	-67.3*	-8.4%	·
Cc1ccc(N(CC(=O)N2CCCCC2)S(=O)(=O)c2ccc(C)cc2)cc1	22.5%	?	-1.2%	39.9	50.9%	-22.7%[46.1 µM]
COc1ccc(S(=O)(=O)N(C)c2ccc(C(=O)NCc3ccncc3)cc2)cc1	0.9%	11.5%	-0.2%	12.8	-6.5%	-16.5%
Cc1nc(N)sc1-c1csc(Nc2cccc(O)c2)n1	?	1.1%	-0.9%	70.4	-28.3%	15.5%
O=C(Nc1ccccc1C(F)(F)F)NC1(C(=O)N2CCOCC2)CCCCC1	-27.9%	-0.4%	·	-11.1	6.2%	7.2%[46.1 µM]
Cc1ccc(N(CC(=O)NCCc2ccc(F)cc2)S(=O)(=O)c2ccc(Cl)c([N+](=O)[O-])c2)c(C)c1	10µM*	23.1µM*	-6.4%	-1.2	?	?
CC1Sc2ccccc2N(Cc2ccc(OC(F)(F)F)cc2)C1=O (stereo unspecified)	·	·	·	?	-10.2%	·
CC(=O)N1c2ccccc2CC1C(=O)N1CCN(c2cccc(C)c2C)CC1 (stereo unspecified)	·	-18.8%[46.1 µM]	·	7.5	0.0%	·
O=C(Nc1ccc(Cl)cc1)c1cccc(N2C(=O)C3C4CCC(C4)C3C2=O)c1 (stereo unspecified)	?	?	-17.2%	?	31.6µM*	?
CCN1CCN(c2cc(C)c3cc(NC(=O)CCC(=O)Nc4ccc(OC)c(OC)c4)ccc3n2)CC1	-19.5%	·	1.6%	19.6	-15.3%	·
NC(=O)CC(NC(=O)Cc1ccc(Br)cc1)c1ccc(NC2CCN(Cc3ccccc3)CC2)c([N+](=O)[O-])c1 (stereo unspecified)	1.7%	·	-2.8%	-93.5*	9.3%	·
O=C(NC1CCCC1)c1ccc2c(=O)n(Cc3ccccc3)c(SCc3ccccc3F)nc2c1	·	-9.5%[46.1 µM]	·	-28.1	-4.0%	·
Cc1cc2c(c(=O)o1)[C@H](CC(C)C)C(C#N)=C(N)O2	·	·	·	·	·	4.5%
COc1cc(OC)cc(C(=O)Nc2ccc(-n3cnnn3)c(C)c2)c1	7.08µM*	-0.2%	-8.3%	-3.9	·	8.5%
CC(C)(C)NC(=O)c1cccc(NC(=O)c2ccc3c(c2)C(=O)N(C(C)(C)C)C3=O)c1	?	?	0.8%	20.4	25.1µM*	?
CC(C)(C)C(=O)NCCCc1nc2ccccc2n1CCCOc1ccc(Cl)cc1	?	?	3.4%	-84.5*	20µM*	?
Cc1cc(NS(=O)(=O)c2ccc(NC(=O)c3ccc([N+](=O)[O-])s3)cc2)nc(C)n1	?	2.5%	1.9%	-96.7*	69.9%	-20.2%
O=C(Cc1cccs1)Nc1nc(-c2ccccc2)cs1	?	1.64µM*	-0.2%	-37.3	?	?
COc1ccc(C(=O)c2cn(Cc3ccccc3F)c3cc4c(cc3c2=O)OCO4)cc1	·	5.2%[46.1 µM]	·	-2.2	0.0%	4.0%[46.1 µM]
CCOC(=O)N1CCN(C(=O)c2cc3c(-c4cccc(OC)c4)nn(C)c3s2)CC1	8.91µM*	?	-1.2%	8.8	?	?
Clc1cccc(-c2noc3ncnc(NC4CCCCC4)c23)c1	·	14.6%[46.1 µM]	·	-16.7	?	-0.3%[46.1 µM]
SMILES	HCV inh	Lassa entry inh	SARS PLpro yeast	HCMV antiviral	FMDV inh	MARV entry inh
CC1(C(=O)NS(=O)(=O)c2ccc3c(c2)CCO3)CCN1C(=O)Cc1ccc(-c2ccccc2)cc1 (stereo unspecified)	·	·	·	-17.9	13.4%	·
CCc1cccc2c(-c3ccccc3)nc(SCC(=O)Nc3ccc(OC)cc3)nc12	·	8.7%[46.1 µM]	·	3.3	-4.0%	-16.4%[46.1 µM]
CC(=O)Nc1ccc(-c2csc(NC(=O)c3ccc(C)o3)n2)cc1	-17.1%	3.1%	-1.8%	38.8	0.0%	-0.6%
CCOc1ccccc1-n1c(=S)sc2c(=O)n(-c3ccccc3)c(=S)[nH]c21	?	-22.7%[46.1 µM]	2.4%	9.7	-7.5%	?
COc1ccc(-n2c(-c3ccco3)nc3c(cnn3-c3ccccc3Cl)c2=O)cc1	·	?	·	?	?	-17.6%[46.1 µM]
C=C[C@@]1(C)CC(=O)[C@@]2(O)[C@@]3(C)[C@@H](O)CCC(C)(C)[C@@H]3[C@H](O)[C@H](OC(C)=O)[C@@]2(C)O1	·	·	·	·	-26.1%	·
Cc1cc(Br)cn2c(CC(C)(C)C)c(C3CCCCC3)nc12	·	·	·	-16.5	-17.7%	·
CCN(CC)CC1C(=O)N(c2ccc(OC)cc2)C1c1ccccc1 (stereo unspecified)	1.3%	?	0.7%	-28.6	40.3%	8.91µM*
COc1ccccc1C(CNC(=O)CNC(=O)c1ccc(C)c(C)c1)N1CCCC1 (stereo unspecified)	-16.1%	11.0%	-1.5%	-7.2	-13.7%	?
COc1ccccc1-n1cnc2c(c1=O)c1nc3ccccc3nc1n2-c1ccc(C)cc1	?	8.7%	-46.9%	-87.1*	-15.3%	-2.6%
FC(F)(F)c1cc(CCN2CCNC[C@@H]2c2ccccc2)cc(C(F)(F)F)c1	?	·	-11.3%	3.9	-12.4%	·
O=C(/C=C/c1ccc([N+](=O)[O-])cc1)NCc1ccccn1	21.4%	11.0%	22.4%	25.0	-16.1%	23.8%
COc1cccc2c1C(=O)c1c(O)c3c(c(O)c1C2=O)C[C@](O)(C(C)=O)C[C@H]3O[C@@H]1C[C@@H](N)[C@@H](O)[C@@H](C)O1	8.91µM*	·	·	-100.0*	-3.6%	·
O=C(/C=C/c1ccccn1)c1cc(Cl)cc(Cl)c1O	12.6µM*	·	-2.9%	-36.5	-22.1%	·
NC(=O)CC(NC(=O)Cc1cccc2ccccc12)c1ccc(NCCc2ccccc2F)c([N+](=O)[O-])c1 (stereo unspecified)	13.9%	·	-1.1%	-80.8*	-7.1%	·
COC(=O)c1cc(NC(C)=O)ccc1N1CCOCC1	2.3%	-0.8%[46.1 µM]	1.6%	8.5	-9.6%	1.4%[46.1 µM]
CCOC(=O)N1CCC(NC(=S)Nc2ccc3nc(N4CCN(C)CC4)cc(C)c3c2)CC1	10µM*	21.6%	1.9%	-31.3	8.7%	?
CN(C(=O)c1cccc(Nc2ccc(-c3ccc4c(c3)OCCO4)nn2)c1)C1CCCCC1	?	14.1µM*	-2.3%	-93.2*	-53.7%	?
O=S(=O)(c1ccccc1)N(CC(O)Cn1c2ccccc2c2ccccc21)c1ccccc1 (stereo unspecified)	?	?	-3.1%	-14.7	?	?
CC(=O)C(C)Oc1ccc2c3c(c(=O)oc2c1)CCCCC3 (stereo unspecified)	35.5µM*	19.8%	25.5%	3.9	15.5%	12.0%
O=C(NCc1ccccc1)NC(=O)c1ccc(Cl)cc1	17.4%	-0.7%[46.1 µM]	·	-9.0	31.3%	?
O=C(NC1(C(F)(F)F)C(=O)Nc2c1c(=O)[nH]c(=O)n2-c1ccccc1)c1ccccc1Cl (stereo unspecified)	·	8.1%[46.1 µM]	·	6.4	-3.8%	·
Cn1c(=O)[nH]c(=O)c2c1nc(N1CCCCC1)n2CCCSc1nc2ccccc2s1	10µM*	?	9.8%	-28.5	?	?
